# Shown are actives, neighbours in structure and some others; about 2.8% of the full set was active somewhere.
# Pol beta inh: qHTS Assay for Inhibitors of DNA Polymerase Beta; P06746; Pol beta primer extension/strand displacement, fluorescence kinetic; Potency, µM (highest dose often 114 µM), inactives show at the highest dose activity change, negative = inhibition, actives largely listed as inhibitors; 1.3% of 340,000 active; also: potency is read from the fitted curve at half-maximal effect; % is scaled to controls: 0 for no effect and ±100 for the full control effect
#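 Pol beta (10 nM) and compounds were preincubated 15 min at room temperature, then 50 nM substrate (final) started primer extension/strand displacement. Reads were taken at 0 and 10 min; concentration-response data were fitted to a four-parameter Hill equation.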
# FEN1 inh: qHTS Assay for the Inhibitors of Human Flap endonuclease 1 (FEN1). Recombinant FEN1 flap cleavage, fluorescence, 15 min. Potency, µM (doses to about 114 µM), inactives show at the top dose activity change, negative = inhibition, hits mostly inhibitors. AID 588795, 2011. P39748. 0.35% of 390,000 active; also: potency is read from the fitted curve at half-maximal effect; % is scaled to controls: 0 for no effect and ±100 for the full control effect; nearly all actives have a fitted effect of over 65% in size
# Target sequence (P39748 whole entry, looked up): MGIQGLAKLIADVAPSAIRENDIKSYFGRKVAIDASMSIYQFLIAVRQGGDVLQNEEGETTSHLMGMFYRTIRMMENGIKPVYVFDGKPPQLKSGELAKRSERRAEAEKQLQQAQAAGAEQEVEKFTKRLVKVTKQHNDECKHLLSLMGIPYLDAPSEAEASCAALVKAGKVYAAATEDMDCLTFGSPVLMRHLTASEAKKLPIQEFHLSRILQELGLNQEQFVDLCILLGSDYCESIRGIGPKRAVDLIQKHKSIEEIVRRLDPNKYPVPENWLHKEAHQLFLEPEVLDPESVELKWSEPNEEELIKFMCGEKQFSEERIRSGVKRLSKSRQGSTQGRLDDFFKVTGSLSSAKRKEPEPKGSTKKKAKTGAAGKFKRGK
#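 Nuclease activity of 10 nM FEN1 was measured after 15 min of room-temperature exposure to titrated compounds, by adding 50 nM flap substrate and reading plates at 0 and 15 min.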
# POLK inh: qHTS for Inhibitors of Polymerase Kappa; DNA polymerase kappa (Homo sapiens), Q9UBT6; purified Pol kappa, fluorescent DNA synthesis assay, 10 min; Potency, µM (doses to about 107 µM), without a hit: top-dose activity, negative = inhibition, hits mostly inhibitors; 0.53% of 400,000 active; AID 588579, 2011; also: potency is read from the fitted curve at half-maximal effect; % is scaled to controls: 0 for no effect and ±100 for the full control effect
#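 Fluorescent qHTS in 1536-well format: enzyme (10 nM) and compound sat 15 min at room temperature before 50 nM substrate (final) was added. Signal taken at 0 and 10 min; no-enzyme buffer wells were negative controls.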
# Pol iota inh: qHTS for Inhibitors of Polymerase Iota. Pol iota fluorescent replication assay, 10 min. Potency, µM (titrated, usually from 115 µM), for the others: at the top dose activity, negative = inhibition, actives largely listed as inhibitors. 1% of 390,000 active. AID 588590, 2011; also: potency is read from the fitted curve at half-maximal effect
#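 Pol iota at 10 nM preincubated 15 min with compounds at room temperature; reaction started with fluorescent substrate, 50 nM final. Fluorescence read kinetically at 0 and 10 min; buffer-only wells as negative control.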
# PI5P4K alpha inh: qHTS for Inhibitors of phosphatidylinositol 5-phosphate 4-kinase (PI5P4K). max response, %. AID 652105, 2013. 1.2% of 330,000 active. PI5P4Kalpha enzyme, ADP-Glo luminescence, 60 min; active compounds read low. Phosphatidylinositol 5-phosphate 4-kinase type-2 alpha (Homo sapiens), P48426; active = max response of -50% or lower; inconclusive = between -30% and -50%; inactive = -30% or higher; also: value at the top dose of about 77 µM; % is scaled to controls: 0 for no effect and ±100 for the full control effect
#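 Controls without substrate or without enzyme flank wells where PI5P4Kalpha converts substrate using 5 microM ATP (final). Incubation lasts 60 minutes at room temperature; ADP formed is read by ADP-Glo luminescence.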
# Pol eta inh: qHTS for Inhibitors of Polymerase Eta; DNA polymerase eta (Homo sapiens), Q9Y253; recombinant Pol eta, fluorescent DNA replication assay; Potency, µM (series often up to 114 µM), inactives show at the highest dose activity change, negative = inhibition, usual class: inhibitors; 1.2% of 390,000 active; AID 588591, 2011; also: potency is read from the fitted curve at half-maximal effect; % is scaled to controls: 0 for no effect and ±100 for the full control effect
#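 Fluorescent replication assay: 50 nM final substrate added after a 15 min room-temperature compound preincubation with 10 nM enzyme. Signal taken at 0 min and again at 10 min.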
# An asterisk follows results filed as active; ? = inconclusive; nt = not tested or not shown; [ ] = dose if it differs, or a comment. Unless noted, calls follow the shape of the dose curve; as a rule, active = well fitted curve in the direction sought with a large enough effect; inconclusive = small, poorly fitted or top-dose-only effect, or another doubt; inactive = no such curve, though single readings can be large; an effect the other way counts as inactive or inconclusive.
SMILES,Pol beta inh,FEN1 inh,POLK inh,Pol iota inh,PI5P4K alpha inh,Pol eta inh
[N-]=[N+]=Nc1ccc(C(=O)CSC[C@H](NC(=O)CC[C@H](N)C(=O)O)C(=O)NCC(=O)O)cc1,?,nt,?,28µM*,nt,?
O=C(c1c(F)cccc1F)N1CCC(O)(c2ccc(F)cc2)CC1,-16%,-4%,-15%,1%,0,-17%
COc1ccc(CCNC(=O)c2cc3c(=O)n4ccccc4nc3n(CCCN3CCOCC3)c2=N)cc1OC,35µM*,-11%,-15%,?,2,-24%
O=C(COC(=O)C1(c2ccc(F)cc2)CCCC1)NCc1ccco1,40µM*,-6%,-15%,28%,?,-18%
COCCCN=C(c1ccco1)n1c(=S)nc(-c2ccco2)n(CCCOC)c1=S,35µM*,-5%,?,20µM*,nt,-5%
CCC(=O)N1CCc2cc(S(=O)(=O)CCC(=O)Nc3cc(Cl)ccc3OC)ccc21,0%,-3%,-14%,-11%,nt,-4%
CCOc1ccc(OCC)c(NC(=O)Cn2ncc3c4ccccc4n(Cc4ccccc4)c3c2=O)c1,16%,-1%,0%,2%,nt,-11%
Cc1cc(-c2ccc(N=Nc3c(S(=O)(=O)O)cc4cc(S(=O)(=O)O)cc(N)c4c3O)c(C)c2)ccc1N=Nc1c(S(=O)(=O)O)cc2cc(S(=O)(=O)O)cc(N)c2c1O,nt,nt,0.89µM*,nt,nt,nt
O=C(COC(=O)c1ccccc1NCCO)Nc1cccc(S(=O)(=O)NC2=NCCCCC2)c1,nt,-6%,?,40µM*,-18,?
CC(C)C[C@@]12C(=O)N(c3cccc(F)c3)C(=O)N1[C@H](c1ccc(Cl)cc1)[C@@H]1C(=O)N(C3CCCCC3)C(=O)[C@@H]12,nt,-11%,-8%,?,1,-13%
CN1CCN(c2ncc3nc(-c4cc(F)cc(F)c4)c(=O)n(CCC#N)c3n2)CC1,nt,nt,1%[60.1 µM],nt,nt,nt
COc1cc(/C=C2\SC(=S)N(NS(=O)(=O)c3ccccc3)C2=O)ccc1O,-40%,-22%,-14%,32µM*,-61*,?
CC(C)=CC(=O)OCC(=O)Nc1nc(C)c(Cl)cc1Cl,21%,-4%,-9%,2%,0,1%
CCOc1ccc2c(c1)n([O-])c1c([n+]2=O)CCCC1,1%,0%,-6%,77%,5,0%
O=C(CSc1cccc2cccnc12)N/N=C/c1cccc(O)c1,-10%,15%,-24%,-8%,-3,8%
CN1CCN(C(=S)C(=O)Nc2ccc(Br)cc2)CC1,-5%,?,0%,71%,-56*,-12%
CC(C)CN(CC(C)C)C1=N/C(=C\c2ccco2)C(=O)N1c1ccccc1,28µM*,-8%,-39%,?,-2,-11%
O=C(C[n+]1ccc(C(=O)N/N=C/c2ccc(O)cc2)cc1)c1ccccc1,56µM*,-3%,-13%,38%,4,?
O=C1c2cccc3cccc(c23)C(=O)N1CC1CCN(CC(O)COc2ccc3ccccc3c2)CC1 (centres undefined),10%,-8%,-14%,0%,-1,-22%
COc1cc(/C=C(\C#N)C(=O)N2CCOCC2)cc(Br)c1O,0%,-6%,-7%,5%,-61*,-18%
CCOc1ccc(CCNC(=O)c2cc3cc4cc(OC)ccc4nc3s2)cc1OCC,14µM*,11%,-29%,-4%,nt,-11%
COc1cccc(NC(=O)CN(C)C(=O)c2cc3c(s2)CCC(C)C3)c1 (centres undefined),nt,-13%,-3%,13%,5,-1%
O=C(CSc1nc2nn(-c3ccccc3)c(=O)c-2c2n1CCCCC2)c1ccc(O)c(O)c1,nt,?,4µM*,2µM*,-54*,1.8µM*
O=C(Nc1ccccc1)Nc1ccc(NC(=O)c2ccccc2O)cc1,32µM*,-19%,-10%,-27%,0,3%
CCC(=O)Nc1ccc(C(=O)NNC(=O)C(c2ccccc2)c2ccccc2)cc1,45µM*,9%,-25%,-63%,-6,?
SMILES,Pol beta inh,FEN1 inh,POLK inh,Pol iota inh,PI5P4K alpha inh,Pol eta inh
NC1=NC(=O)/C(=C/c2ccc(Br)cc2)S1,2%,25%,0%,13%,-3,5%
O=C(CCCCCNC(=O)c1ccccc1Br)N=Nc1c(O)[nH]c2ccccc12,2%,-14%,-17%,79µM*,-7,-7%
COc1ccc(S(=O)(=O)N2CCN(c3ccccc3F)CC2)cc1-c1noc(C)n1,8.9µM*,?,-17%,88%,nt,-14%
NS(=O)(=O)c1ccc(N=Nc2c(=O)[nH]n3c(=O)c4c([nH]c23)CCCC4)cc1,2%,?,-24%,35%,-62*,-25%
Cc1oc(C)c2c(=O)cc(-c3ccc4c(c3)OCO4)cc(OC(=O)c3ccccc3Cl)c12,18µM*,?,?,79µM*,nt,?
COC(=O)CCCC1=CC2=CC(=O)C(C)(OC(=O)c3cccs3)C(=O)C2=CN1CCCOC(C)C (centres undefined),16%,-21%,-4%,25µM*,2,-17%
CN(C)S(=O)(=O)c1cccc(NC(=S)NNC(=O)c2cc3ccccc3cc2O)c1,nt,-14%,-12%,32%,-60*,-15%
Cc1ccc(/C=c2\sc3nc(-c4cccs4)nn3c2=O)o1,18µM*,0%,?,?,nt,?
O=C(O)c1sc(C(=O)O)c(-c2ccccc2)c1-c1ccccc1,nt,nt,nt,nt,?,-8%
COc1ccc(NC(=O)/C(C#N)=C\c2ccc(Br)o2)cc1,?,-34%,79µM*,10µM*,-83*,?
COc1ccc(C(=O)NCCc2c[nH]c3ccccc23)cc1OC,-30%,-11%,-10%,13%,2,2%
